# Measurements as given in PubChem BioAssay (NCATS).
# Results filed as inconclusive are left out. The source made the active and inactive calls. Unless noted, the call rests on the fitted dose curve; in most records, active means well fitted curve in either direction with a large enough effect (not every such curve was filed as active); inconclusive means small, poorly fitted or top-dose-only effect, or another doubt; inactive means flat fitted curve, though single readings scatter.
# Key:
# [1] = biological target: Lysosomal acid glucosylceramidase (Homo sapiens) (UniProt P04062); assay: Glucocerebrosidase-p2 (AID 348; in the data active means potency below about 10 µM; further: potency means the concentration at half of the fitted maximal effect); conditions: purified GBA, blue fluorogenic substrate, 40 min
# Chain of Lysosomal acid glucosylceramidase (Homo sapiens) (P04062 whole entry, looked up): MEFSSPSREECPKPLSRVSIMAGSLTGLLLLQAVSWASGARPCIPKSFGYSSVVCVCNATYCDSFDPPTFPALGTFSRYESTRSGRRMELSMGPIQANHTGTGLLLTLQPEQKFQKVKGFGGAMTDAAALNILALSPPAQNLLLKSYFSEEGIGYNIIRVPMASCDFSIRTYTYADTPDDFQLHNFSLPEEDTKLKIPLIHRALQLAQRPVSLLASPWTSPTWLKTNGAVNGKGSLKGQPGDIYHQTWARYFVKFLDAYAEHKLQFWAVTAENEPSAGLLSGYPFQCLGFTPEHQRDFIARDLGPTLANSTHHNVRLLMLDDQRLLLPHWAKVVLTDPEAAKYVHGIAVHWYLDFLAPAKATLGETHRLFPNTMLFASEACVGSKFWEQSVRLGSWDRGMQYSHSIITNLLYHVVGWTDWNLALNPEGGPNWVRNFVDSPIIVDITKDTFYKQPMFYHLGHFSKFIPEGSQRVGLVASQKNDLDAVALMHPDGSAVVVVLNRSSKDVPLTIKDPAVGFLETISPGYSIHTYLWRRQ
# Summary of the method: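 Normal human glucocerebrosidase (0.2 nM) with blue fluorogenic substrate (80 uM final) in citrate/phosphate pH 5.9 with 10mM sodium taurocholate, 0.01% tween-20; 40 min RT, NaOH/glycine stop; fluorescence Ex 365/Em 440; AC50 from a titration from 0.6 nM upwards.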
# [2] = AP1 Signaling Pathway (AID 357); conditions: ME-180 AP-1-bla reporter, EGF-induced, beta-lactamase ratio, 5 h; at 7.69 µM (top of the series) unless noted;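 further: ME-180 reporter cells stimulated with EGF at its EC50 level; on the % scale 0 is the no-effect control and ±100 the full control effect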
# Summary of the method: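 Read-out was the 460nm/530nm emission ratio (excitation 405nm) after CCF4 loading for 2.5 hours at room temperature. Cells carried an AP-1-driven beta-lactamase reporter, were stimulated with EC50 EGF plus compound for 5 hours, and AC50 values came from titrations.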
# [3] = NFAT Signaling Pathway (AID 444); conditions: Jurkat NFAT-bla M1, carbachol, beta-lactamase ratio, 5 h; at 7.69 µM (top of the series) unless noted;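 further: carbachol stimulus at about its EC50 of 1 µM final; on the % scale 0 is the no-effect control and ±100 the full control effect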
# Summary of the method: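 Read-out: CCF4 FRET ratio (460 nm/530 nm) after 1 h RT dye loading, used for %activity and AC50 from titration series. Cells: Jurkat NFAT-β-lactamase/M1 line, treated with compound plus 1 uM carbachol for 5 h, 37 °C.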
# [4] = Stat Signaling Pathway (AID 446); conditions: ME-180 (cervical carcinoma) SIE beta-lactamase reporter, IL-6 stimulated, 5 h; at 7.69 µM (top of the series) unless noted;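 further: ME-180 cervical cancer cells given 40 pM IL-6 alongside compound; SIE-controlled beta-lactamase reporter measured as 460/530 nm FRET emission ratio; on the % scale 0 is the no-effect control and ±100 the full control effect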
# Summary of the method: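 Compound effects on IL-6-induced STAT reporter activity were measured in ME-180 cells. After overnight culture, cells were co-treated with 40 pM IL-6 for 5 hrs before beta-lactamase substrate loading at room temperature.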
# [5] = biological target: Glucocorticoid receptor (Homo sapiens) (UniProt P04150); assay: GR-EFC Redistribution (AID 451; calls by dose curve; further: potency means the concentration at half of the fitted maximal effect); conditions: CHO-K1 GR-EFC translocation, beta-gal luminescence, 2 h
# Chain of Glucocorticoid receptor (Homo sapiens) (P04150 whole entry, looked up, the tested form may be a part): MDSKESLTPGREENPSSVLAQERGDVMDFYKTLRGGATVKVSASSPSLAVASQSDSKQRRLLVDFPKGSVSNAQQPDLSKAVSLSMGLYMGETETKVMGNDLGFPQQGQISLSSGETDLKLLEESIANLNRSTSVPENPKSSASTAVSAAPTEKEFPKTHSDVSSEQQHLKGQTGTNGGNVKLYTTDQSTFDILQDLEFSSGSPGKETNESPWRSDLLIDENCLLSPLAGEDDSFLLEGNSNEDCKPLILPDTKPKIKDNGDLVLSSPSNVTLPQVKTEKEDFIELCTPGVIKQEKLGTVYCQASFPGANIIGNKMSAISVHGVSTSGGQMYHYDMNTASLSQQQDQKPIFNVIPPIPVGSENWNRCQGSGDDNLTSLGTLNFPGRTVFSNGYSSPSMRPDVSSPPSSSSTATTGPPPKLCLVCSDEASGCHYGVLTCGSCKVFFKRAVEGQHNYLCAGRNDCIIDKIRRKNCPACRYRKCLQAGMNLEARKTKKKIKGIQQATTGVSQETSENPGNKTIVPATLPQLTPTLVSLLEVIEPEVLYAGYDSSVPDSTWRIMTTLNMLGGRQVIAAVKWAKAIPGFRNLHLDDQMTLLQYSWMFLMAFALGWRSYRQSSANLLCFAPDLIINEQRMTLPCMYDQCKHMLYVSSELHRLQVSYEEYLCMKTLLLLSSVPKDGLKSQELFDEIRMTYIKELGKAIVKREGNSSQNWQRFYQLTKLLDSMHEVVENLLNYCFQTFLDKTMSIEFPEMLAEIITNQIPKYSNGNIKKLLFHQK
# Summary of the method: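 Translocation of GR-ED fusion to nuclear EA restores b-gal, read by luminescence after 1 h room-temperature detection. Engineered CHO-K1 biosensor cells, 1,000/well, exposed 2 h at 37 C to titrations up to 46 uM final.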
# [6] = biological target: Mitogen-activated protein kinase 10 (Mus musculus) (UniProt Q61831); assay: JNK3 AlphaScreen Assay (AID 530); conditions: JNK3 lysate, c-Jun phosphorylation; series mostly up to 57.1 µM;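 further: kinase came from lysate of stimulated human HepG2 cells; signal reports phosphorylation of biotinylated GST-cJun 1-79 at Ser73 with 10 µM ATP; on the % scale 0 is the no-effect control and ±100 the full control effect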
# Summary of the method: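 Kinase buffer: 20 mM Tris-HCl pH 7.6, 10 mM MgCl2, 1 mM DTT, 0.1 mM Na3VO4, 0.01% Tween-20; ATP 10 uM. Substrate biotin-GST-cJun(1-79), enzyme from activated HepG2 lysates. Detection by Ser73 phospho-antibody AlphaScreen.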
# [7] = biological target: 3',5'-cyclic-AMP phosphodiesterase 4B (Homo sapiens) (UniProt Q07343); assay: qHTS Assay for Inhibitors of PDE-IV (AID 607; active means well fitted activation curve with a large enough effect in the main read-out, with a control signal flat, not every such curve was filed as active; further: % of control where 0% means no effect); conditions: HEK293 ACTOne CNG channel cells, membrane potential fluorescence; series mostly up to 22.9 µM
# Chain of 3',5'-cyclic-AMP phosphodiesterase 4B (Homo sapiens) (Q07343 whole entry, looked up): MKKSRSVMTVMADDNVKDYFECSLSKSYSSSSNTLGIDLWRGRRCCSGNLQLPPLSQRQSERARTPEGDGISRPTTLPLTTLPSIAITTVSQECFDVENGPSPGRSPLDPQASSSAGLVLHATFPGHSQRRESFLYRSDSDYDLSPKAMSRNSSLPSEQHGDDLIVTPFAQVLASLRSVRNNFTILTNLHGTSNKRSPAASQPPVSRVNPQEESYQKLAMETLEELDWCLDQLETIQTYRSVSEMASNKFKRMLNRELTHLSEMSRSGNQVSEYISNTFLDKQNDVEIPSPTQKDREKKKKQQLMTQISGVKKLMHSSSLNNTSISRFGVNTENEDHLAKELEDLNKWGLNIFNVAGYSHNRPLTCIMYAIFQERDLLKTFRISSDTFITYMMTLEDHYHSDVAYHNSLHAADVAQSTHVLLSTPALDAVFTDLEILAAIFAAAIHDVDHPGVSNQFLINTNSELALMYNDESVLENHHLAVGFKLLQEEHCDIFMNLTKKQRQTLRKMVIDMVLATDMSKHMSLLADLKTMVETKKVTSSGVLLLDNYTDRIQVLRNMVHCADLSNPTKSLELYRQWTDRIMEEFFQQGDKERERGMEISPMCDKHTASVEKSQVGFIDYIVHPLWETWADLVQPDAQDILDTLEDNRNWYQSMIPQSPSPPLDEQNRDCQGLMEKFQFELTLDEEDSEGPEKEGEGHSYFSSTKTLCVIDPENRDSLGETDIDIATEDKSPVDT
# Summary of the method: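 ACTOne HEK293 cells carry a modified cAMP-gated CNG channel and express endogenous PDE4; plated 1000 cells/well, compounds up to 22.9 uM final. Membrane-potential dye fluorescence (ex 535/em 590) was read; parental cells received 10 uM forskolin + 100 uM RO 20-1724.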
# [8] = qHTS Assay for Lipid Storage Modulators (AID 1519; calls by dose curve); conditions: Drosophila S3 cells, BODIPY lipid droplet/cell ratio, laser cytometry, cells loaded with oleic acid; for activity change, negative = inhibition: at 57.5 µM (top of the series)
# Summary of the method: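 Cells seeded at 5,000 per well were treated with compounds over a concentration series and loaded with oleic acid (400 uM, as added). Lipid droplet fluorescence (488 nm excitation, 500-530 nm channel) was read by laser-scanning cytometry and normalized to 20 uM Triacsin C.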
# [9] = Primary qHTS for small molecule stabilizers of the endoplasmic reticulum resident proteome: Secreted ER Calcium Modulated Protein (SERCaMP) assay (AID 1508630; active means well fitted curve in the direction sought with a large enough effect; an effect the other way counts as inactive or inconclusive; further: on the % scale 0 is the no-effect control and ±100 the full control effect); conditions: SH-SY5Y GLuc-SERCaMP (Gaussia luciferase released on ER calcium loss) secretion, thapsigargin, luminescence; series mostly up to 38.4 µM
# Summary of the method: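 The SH-SY5Y reporter protocol was run at 3 concentrations up to 38.3 uM (primary) or 11 concentrations (follow-up): 16 h compound, 100 nM thapsigargin for 4 h, then extracellular luciferase luminescence.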
# [10] = biological target: Glucocorticoid receptor (Homo sapiens) (UniProt P04150); assay: GR-GFP Redistribution (AID 450;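 active means compounds whose dose series gives a full or clear partial fitted curve of increased nuclear translocation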; further: potency means the concentration at half of the fitted maximal effect); conditions: U2OS GR-GFP nuclear translocation, laser cytometry, 2 h
# [11] = Confirmation and Secondary Assay for Modulators of Hemoglobin Beta Chain Splicing at IVS2 654 locus (AID 910; active means well fitted curve in the direction sought with a large enough effect; an effect the other way counts as inactive or inconclusive;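 further: HeLa cells stably carrying EGFP split by mutant beta-globin IVS2-654 intron; per-well total GFP intensity by laser scanning cytometry after 2-day treatment; % of control where 0% means no effect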); conditions: HeLa EGFP-654 splicing reporter, GFP fluorescence, 48 h; series mostly up to 38.3 µM
# Summary of the method: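 Readout: per-well total peak green fluorescence (488 nm ex, 500–520 nm em) from objects 5–250 µm, reflecting correct splicing of an EGFP-654 reporter. Compounds were applied for 2 days at 37 °C to overnight-plated HeLa EGFP-654 cells; controls were DMSO and 500 nM IVS2-654 PNA.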
# [12] = Confirmation and Secondary Assay for Modulators of Hemoglobin Beta Chain Splicing at IVS2 705 locus (AID 930; active means well fitted curve in the direction sought with a large enough effect; an effect the other way counts as inactive or inconclusive;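 further: HeLa cells stably expressing the EGFP-705 splicing reporter; % of control where 0% means no effect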); conditions: HeLa EGFP-705 splicing reporter, GFP fluorescence, 48 h; series mostly up to 38.3 µM
# Summary of the method: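 Restored EGFP fluorescence after 2-day compound exposure reports splicing correction in IVS2-705 EGFP reporter HeLa cells; positive control was 500 nM splice-blocking PNA oligo. Signal measured as well total peak GFP intensity (488 nm excitation).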
# [13] = biological target: Ubiquitin carboxyl-terminal hydrolase 1 (Homo sapiens) (UniProt O94782); assay: Inhibitors of USP1/UAF1: Pilot qHTS (AID 504865; active means well fitted curve in the direction sought with a large enough effect; an effect the other way counts as inactive or inconclusive;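 further: rhodamine fluorescence freed from ubiquitin-rhodamine substrate followed over time; top concentration of the series differs between compounds; on the % scale 0 is the no-effect control and ±100 the full control effect; nearly all actives have a fitted effect of over 35% in size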); conditions: purified USP1/UAF1, Ub-rhodamine cleavage fluorescence; series mostly up to 54.9 µM
# Chain of Ubiquitin carboxyl-terminal hydrolase 1 (Homo sapiens) (O94782 whole entry, looked up): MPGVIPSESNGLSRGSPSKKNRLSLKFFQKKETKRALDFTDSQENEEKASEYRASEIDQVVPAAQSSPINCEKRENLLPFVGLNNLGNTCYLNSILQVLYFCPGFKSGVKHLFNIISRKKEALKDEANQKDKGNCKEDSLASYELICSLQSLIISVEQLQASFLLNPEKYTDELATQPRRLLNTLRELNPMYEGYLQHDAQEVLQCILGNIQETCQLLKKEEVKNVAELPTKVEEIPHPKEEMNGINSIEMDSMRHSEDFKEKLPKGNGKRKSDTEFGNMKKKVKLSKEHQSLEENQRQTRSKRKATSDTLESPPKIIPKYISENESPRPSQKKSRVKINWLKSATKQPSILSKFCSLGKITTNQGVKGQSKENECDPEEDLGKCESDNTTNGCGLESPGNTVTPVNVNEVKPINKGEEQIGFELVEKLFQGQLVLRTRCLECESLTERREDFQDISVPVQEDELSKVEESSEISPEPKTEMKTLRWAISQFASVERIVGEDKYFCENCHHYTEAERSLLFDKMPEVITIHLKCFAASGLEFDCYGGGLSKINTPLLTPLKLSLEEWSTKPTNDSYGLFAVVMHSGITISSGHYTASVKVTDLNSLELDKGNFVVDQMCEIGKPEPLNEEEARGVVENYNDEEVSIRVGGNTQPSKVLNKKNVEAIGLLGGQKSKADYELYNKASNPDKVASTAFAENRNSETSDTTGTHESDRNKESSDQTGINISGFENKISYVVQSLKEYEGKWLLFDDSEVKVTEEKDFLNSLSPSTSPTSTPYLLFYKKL
# Summary of the method: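 In 50mM HEPES pH 7.8 containing 0.5mM EDTA, 1mM TCEP, 0.1 mg/ml BSA and 0.01% Tween-20, 1nM USP1/UAF1 is exposed to compound for 15 min, then Ub-Rho (150nM final) is added and fluorescence is read over time.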
# [14] = biological target: Cytochrome P450 1A2 (Homo sapiens) (UniProt P05177); assay: p450-cyp1a2 (AID 410; calls by dose curve;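 further: -100% = full effect of reference inhibitor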); conditions: recombinant CYP1A2, luciferin-ME demethylation, luminescence; series mostly up to 57 µM
# Chain of Cytochrome P450 1A2 (Homo sapiens) (P05177 whole entry, looked up): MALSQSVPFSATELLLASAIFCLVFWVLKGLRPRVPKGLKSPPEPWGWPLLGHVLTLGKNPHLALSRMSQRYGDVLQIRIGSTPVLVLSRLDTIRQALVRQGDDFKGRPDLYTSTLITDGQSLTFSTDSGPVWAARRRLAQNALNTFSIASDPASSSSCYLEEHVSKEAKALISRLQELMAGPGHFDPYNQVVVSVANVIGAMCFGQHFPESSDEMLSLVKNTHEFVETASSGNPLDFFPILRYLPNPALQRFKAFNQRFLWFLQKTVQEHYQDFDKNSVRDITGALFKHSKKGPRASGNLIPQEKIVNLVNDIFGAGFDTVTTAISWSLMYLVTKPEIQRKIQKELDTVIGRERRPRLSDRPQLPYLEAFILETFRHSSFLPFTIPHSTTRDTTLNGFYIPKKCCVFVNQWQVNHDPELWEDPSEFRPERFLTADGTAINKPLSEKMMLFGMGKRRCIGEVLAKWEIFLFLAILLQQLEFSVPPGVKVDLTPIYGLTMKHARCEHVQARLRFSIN
# Summary of the method: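 Read-out is luminescence from luciferin produced by CYP1A2 demethylation of Luciferin-ME (100uM, at Km). Detection reagent stopped the 60 min NADPH-dependent reaction; signals were normalized to 57 uM furafylline.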
# [15] = measured here: cell count channel max response
# [16] = measured here: lipid channel max response
Compound,Potency [1],"activity change, negative = inhibition [2]","activity change, negative = inhibition [3]","activity, negative = inhibition [4]",Potency [5],Potency [6],Potency [7],"activity change, negative = inhibition [8]","max response [8, 15]","max response [8, 16]",outcome [9],Potency [10],Potency [11],outcome [12],Potency [13],Potency [14]
COCC(=O)N1CCC2(CCCN(c3ccc(-c4ccccc4)cc3)C2)CC1,> 11.4 µM (inactive),-7.31% (inactive),3.92% (inactive),-7.13% (inactive),> 46 µM (inactive),inactive,inactive,-5.34% (inactive),18.5%,14.9%,inactive,–,–,–,–,–
CN(C)C(=O)c1ccc(-c2ccc3ncnc(NC4CCNCC4)c3c2)cc1,> 11.4 µM (inactive),-6.93% (inactive),7.8% (inactive),14.8% (inactive),> 46 µM (inactive),inactive,inactive,6.36% (inactive),9.43%,16.5%,inactive,> 46 µM (inactive),inactive,inactive,inactive,–
COc1ccc(C(=O)N2CCC[C@@]3(CCN(c4ncccn4)C3)C2)cc1,> 11.4 µM (inactive),-20.4% (inactive),4.77% (inactive),1.38% (inactive),> 46 µM (inactive),inactive,inactive,4.06% (inactive),3.46%,12.1%,inactive,–,–,–,–,–
COc1cccc(-c2cc(NCc3cccc(C)c3)ncn2)c1,> 11.4 µM (inactive),-1.98% (inactive),-3.2% (inactive),-11.9% (inactive),> 46 µM (inactive),inactive,–,-15.5% (inactive),8.52%,-6.01%,inactive,> 46 µM (inactive),–,–,–,–
COc1ccc(C(=O)N2CCC3(CCN(Cc4ccccc4OC)CC3)CC2)cc1,> 11.4 µM (inactive),-0.655% (inactive),–,–,> 46 µM (inactive),inactive,inactive,2.01% (inactive),10.3%,16.6%,inactive,–,–,–,–,inactive
CS(=O)(=O)N1CCC2(CC1)CN(c1ccccn1)C2,> 11.4 µM (inactive),2.96% (inactive),-0.983% (inactive),5.22% (inactive),> 46 µM (inactive),inactive,inactive,2.99% (inactive),7.05%,10.2%,inactive,–,–,–,–,–
CCNc1ncc2ncc(=O)n(C)c2n1,> 11.4 µM (inactive),3.09% (inactive),-4.43% (inactive),-6.09% (inactive),> 46 µM (inactive),inactive,inactive,5.71% (inactive),10.2%,17.6%,inactive,> 9.22 µM (inactive),–,–,–,–
